Z-score data for 36 compounds are collected here from PubChem BioAssay.

The assay is described as follows: compound effects on hepatocellular carcinoma cell viability – HepG2, calcein-AM fluorescence, 48 h, basal, profiling panel (AID 1164). Also: test concentration not given here. The conditions noted are these: higher = more signal.
Consider `COC(=O)[C@H](C)NC(=O)CCC1CC(OC(=O)NCc2cccc3ccccc23)CC2(CCCC(COC(=O)NCc3ccccc3)O2)O1` (stereo partly specified), for which the z-score is -0.653.
The result for `O=C1CCCC=C1C(O)C1CCCCC1` (stereo unspecified) reads -0.22.
As for `COc1ccc(COC(=O)NN=C2C[C@@H](O)[C@@H](O)[C@@H]3[C@@H]4C(=O)N(Cc5ccccc5)C(=O)[C@@H]4CC[C@@H]23)cc1`, the figure is -0.13; as for `CO[C@H]1COC(=O)CC=C[C@H](C)[C@H](OC)COC(=O)[C@@H](C)NC(=O)CC=C[C@@H]1C`, -0.642; as for `CC(C)CON=C1[C@H]2CCn3c(=O)n(C)c(=O)n3[C@H]2[C@H](O)[C@@H]2O[C@H]12`, 0.361.
As for `CCOC(=O)CCN1C(=O)[C@H]2[C@H]3[C@H](O)[C@H](O)CC(=NOCC=C(C)CCC=C(C)C)[C@@H]3CC[C@H]2C1=O`, the figure is -0.124.
Turning to `CC[C@@H](c1ccccc1)n1c(=O)n2n(c1=O)[C@H]1[C@H](O)[C@@H]3O[C@@H]3C(=NOCc3ccccc3)[C@H]1CC2`, the z-score was -3.76.
As for `CC(CCN1CCCc2nc(C)c(C)cc21)=NO[C@@H](C)c1cn([C@H](CO)Cc2ccccc2)nn1`, the figure is -0.136; as for `COC(=O)[C@H](C)NC(=O)CCC1CC(OC(=O)NCCc2ccc(F)cc2)CC2(CCCC(COC(=O)NCC3CCCCC3)O2)O1` (stereo partly specified), -1.36.
`CCOC(=O)[C@H](Cc1ccccc1)NC(=O)CCC1CC(OC(=O)NCc2ccc3c(c2)OCO3)CC2(CCCC(COC(=O)NCCCN3CCCC3=O)O2)O1` (stereo partly specified): the z-score is -0.152.
As for `CC(CCC(=O)OC[C@H]1O[C@H](C#Cc2ccccc2)C=C[C@@H]1Oc1ccc(C)cc1)=NOC[C@@H](C)[C@H](OCc1ccccc1)C(C)C`, the figure is -0.489; as for `CCN1C(=O)[C@H]2[C@H]3[C@H](O)[C@H](O)CC(=NOC[C@@H](O)[C@H]4O[C@@H]5OC(C)(C)O[C@@H]5[C@H]4O)[C@@H]3CC[C@H]2C1=O`, 0.282.
The result for `CC(C)CON=C1C[C@@H](O)[C@@H](O)[C@@H]2[C@@H]3C(=O)N(Cc4ccc5c(c4)OCO5)C(=O)[C@@H]3CC[C@@H]12` reads -0.211; that for `C=CC[C@@H]1C=C[C@H](ON=C2C[C@@H](O)[C@@H](O)[C@@H]3[C@@H]4C(=O)N(CC)C(=O)[C@@H]4CC[C@@H]23)[C@@H](CO)O1`, 0.281; that for `CO[C@H]1COC(=O)CCC[C@H](C)[C@H](OC)COC(=O)CC=C[C@@H]1C`, 0.481.
Turning to `COc1ccc2c(c1)O[C@@H](c1cccc(C(F)(F)F)c1)[C@H](O)C2=O`, the z-score is -0.294.
As for `CC(CCN1CCCc2nc(C)c(C)cc21)=NOC[C@@H](O)COCc1ccco1`, the figure is -0.496.
The result for `CCN1C(=O)[C@H]2[C@H]3[C@H](O)[C@H](O)CC(=NO[C@@H]4O[C@H](CO)[C@@H](O)[C@H](O)[C@H]4O)[C@H]3CC[C@H]2C1=O` reads 0.298; that for `CCOC(=O)[C@H](CC(C)C)NC(=O)CCC1CC(OC(=O)NCc2ccc3c(c2)OCO3)CC2(CCCC(COC(=O)NCCOc3ccccc3)O2)O1` (stereo partly specified), -1.78.
Take `O=C1C2=CC[C@H]3C(=O)N(c4ccc(F)cc4F)C(=O)[C@H]3[C@H]2[C@H](O)[C@@H]2O[C@H]12`: the z-score was 0.0658.
Regarding `CC(=O)OC[C@H]1O[C@H](C#CCCc2ccccc2)C=C[C@@H]1OC(C)=O`, the z-score is -0.207.
The result for `CC(C)=NOC(C)CN1CCCc2nc(C)c(C)cc21` (stereo unspecified) reads 0.272; that for `COC(=O)[C@H](C)NC(=O)CCC1CC(OC(=O)NCc2cccc3ccccc23)CC2(CCCC(COC(=O)NCCOc3ccccc3)O2)O1` (stereo partly specified), -1.24.
With `C[C@@H]1CC[C@@H](C(=O)O)N[C@H]1c1cccc(N2CCOCC2)c1`, the z-score was 0.0881.
The result for `COC(=O)[C@@H]1CC[C@H](C)[C@@H](c2ccc(Br)cc2)N1C[C@H](O)CN=[N+]=[N-]` reads -0.671; that for `CCOC(=O)[C@H](Cc1ccccc1)NC(=O)CCC1CC(OC(=O)NCCc2ccc(F)cc2)CC2(CCCC(COC(=O)NCc3cccc(C(F)(F)F)c3)O2)O1` (stereo partly specified), -0.875; that for `COc1cccc([C@H]2Oc3ccc(OC)cc3C(=NOCC[C@@H]3C=C[C@H](OC(C)=O)[C@@H](COC(C)=O)O3)[C@@H]2O)c1`, -0.744.
In the case of `CC(=O)OC[C@H]1O[C@H](CC=NO[C@@H](C)c2cc(-c3c(C)cc(C)cc3C)no2)C=C[C@@H]1OC(C)=O`, the z-score is -0.799.
The result for `CCOC(=O)NN=C1C[C@@H](O)[C@@H](O)[C@@H]2[C@@H]3C(=O)N(c4ccc(F)cc4F)C(=O)[C@@H]3CC[C@H]12` reads -0.925.
The result for `O=C1[C@H]2[C@H]3[C@H](O)[C@H](O)CC(=NO[C@@H]4O[C@H](CO)[C@@H](O)[C@H](O)[C@H]4O)[C@H]3CC[C@H]2C(=O)N1C[C@@H]1CCCO1` reads 0.184; that for `CCOC(=O)[C@H](Cc1ccccc1)NC(=O)CCC1CC(OC(=O)NCCc2ccc(F)cc2)CC2(CCCC(COC(=O)NCCC(C)C)O2)O1` (stereo partly specified), 0.368; that for `CO[C@H]1COC(=O)[C@H](C)COC(=O)[C@@H](OCc2ccccc2)C=C[C@@H]1C`, 0.392.
As for `O=C1[C@H]2[C@H]3[C@H](O)[C@H](O)CC(=NOC[C@@H](O)COCc4ccco4)[C@@H]3CC[C@H]2C(=O)N1Cc1ccccc1`, the figure is -0.297; as for `CC(C)=CCCC(C)=CCON=C1C[C@@H](O)[C@@H](O)[C@@H]2[C@@H]3C(=O)N(Cc4ccc5c(c4)OCO5)C(=O)[C@@H]3CC[C@H]12`, -0.579.
In the case of `COC(=O)[C@H](C)NC(=O)CC=C[C@@H](C)[C@@H]1C=C[C@H](O)[C@@H](CO)O1`, the z-score was 0.583.
With `COc1ccc(COC(=O)NN=C2C[C@@H](O)[C@@H](O)[C@@H]3[C@@H]4C(=O)N(C[C@@H]5CCCO5)C(=O)[C@@H]4CC[C@@H]23)cc1`, the z-score is 0.245.
